Assay outcomes from PubChem BioAssay.
Rows were chosen to be rich in hits. Some 5.7% of all compounds tested hit in one or more screens of this group.
MPTP block – inhibitors of mitochondrial permeability transition pore; isolated mouse mitochondria, Ca2+ swelling absorbance, 30 min; inhibition, % at 10 µM; 1.4% of 360,000 active;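 active = inhibition of 50% or more, scaled per plate between neutral and stimulator controls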;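 note: 0% = DMSO wells given calcium and 100% = 1 mM EGTA wells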
rCAG binder – r(CAG) repeat RNA binding | TO-PRO-1 dye displacement fluorescence | inhibition, % at 3 µM | 1.3% of 370,000 active;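 active = inhibition above the plate cutoff, the mean of all test compounds on that plate plus 3 SD, cut at about 35% in these data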;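 note: 0% = DMSO alone and 100% = 100 µM mitoxantrone as full dye displacement; higher means more dye released from RNA so lower well fluorescence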
NR3A LBD binder – modulates the human NR3A ligand-binding domain; NR3A LBD differential scanning fluorimetry, Tm shift; 0% = protein alone, 100% = glycine-bound protein; Tm shift relative to glycine control, % at 25 µM; 2.5% of 340,000 active; AID 1259313;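 active = melting temperature shift of at least 10% of the positive control shift, at one fixed dose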
Myeloid diff 2 – myeloid differentiation induction. AID 624256. calls only at 10 µM. 1% of 360,000 active. ER-HoxA9 myeloid progenitors, lysozyme-GFP differentiation, flow cytometry;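 active = normalized GFP-positive differentiation at or above the plate's own cutoff, the solvent-only control mean plus 3 SD; inconclusive = no clear call, values can overlap the other calls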;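 note: cells exposed to compound for four days before flow analysis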
FAS-TE inh – inhibitors of human fatty acid synthase thioesterase domain. inhibition, % at 15 µM. 0.67% of 360,000 active. recombinant FAS-TE, OMFH fluorogenic substrate, fluorescence endpoint;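 active = compounds whose normalised, plate-corrected inhibition of enzyme fluorescence in the single-dose primary screen is 50% or more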;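 note: 0% = DMSO with enzyme and 100% = substrate without enzyme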
An asterisk follows results filed as active; i = inactive; ? = inconclusive; · = not tested or not shown; + = active, no number; ! = not confirmed by another sample.

SMILES	MPTP block	rCAG binder	NR3A LBD binder	Myeloid diff 2	FAS-TE inh
COC(=O)c1ccc(C)c(NC(=O)CCSc2ccc(C)cc2)c1	0.7	-2.0	4.3	i	-2.3
CC(/C=N/NC(=O)c1cc(-c2ccc(C)o2)[nH]n1)=C\c1ccccc1	5.7	5.9	22.3*	i	7.7
Cc1ccc(NC(=O)c2ncn(CC(=O)N[C@H](C)c3cccc4ccccc34)n2)cc1C	0.8	7.0	18.5*	i	12.1
COc1cc(OC)c(NC(=S)NCc2ccc(F)cc2)cc1Cl	-2.9	3.6	-3.4	i	15.8
CN(C)NC(=S)Nc1cccc(C(F)(F)F)c1	-1.7	-3.2	0.2	i	-9.4
Cc1[nH]c2ccccc2c1/C=N/NC(=O)c1cc(-c2cccs2)[nH]n1	0.9	29.6	21.0*	i	12.9
CCn1cc(Br)c(C(=O)NC(=S)Nc2ccc(C(=O)OC)cc2)n1	3.4	0.4	12.2*	i	-7.7
COC(=O)c1c(C)n(-c2ccccc2)c2ccc(O)cc12	5.8	6.5	-1.2	i	3.5
Cc1ccc(CNC(=O)Cn2c(=O)c3sccc3n(Cc3ccc([N+](=O)[O-])cc3)c2=O)cc1	-2.6	1.6	30.6*	i	4.6
O=[N+]([O-])c1ccc(Nc2cccc(F)c2)nc1	6.5	2.7	24.9*	i	21.5
COC(=O)c1ccc(COc2nc(C)cc(C)c2C#N)o1	-0.9	-0.9	1.1	i	13.4
CCCCn1nnnc1C1(C)CCC(=O)N1Cc1ccc(OC)cc1 (stereo not given)	-1.0	-0.1	·	i	-6.6
CC1=Nc2ccc(C)cc2/C1=C/c1c(N)n2oc(C)cc2nc1=O	0.4	8.6	-5.0	+!	-2.6
O=C(C1CCCN(Cc2cccs2)C1)N1CCCCCC1 (stereo not given)	2.3	-6.7	10.8*	i	-1.9
Cc1cc(O)cc(=O)n1-c1cccc(C(F)(F)F)c1	·	1.1	·	·	·
Cc1ccc(C(=O)c2oc3ccccc3c2NC(=O)c2cc(-c3ccccc3O)n[nH]2)cc1	7.3	11.3	31.4*	i	1.3
CC(C)CN1CCN(C(=O)COC(=O)c2ccc(S(C)(=O)=O)c([N+](=O)[O-])c2)CC1	-0.4	2.2	·	+	2.0
Brc1csc(/C=N/Nc2nc3ccccc3s2)c1	34.4	15.3	21.8*	i	16.9
CCC(=O)c1ccc(N2CCN(C(=O)c3cc([N+](=O)[O-])ccc3N3CCN(C)CC3)CC2)c(F)c1	0.1	-7.7	14.2*	i	69.6*
Cc1nc2ccccc2nc(C)c1=NOCc1cccc(Cl)c1	0.7	4.8	-2.2	i	16.7
CCCCCCSc1ccc([C@@H]2[C@H]3C(=O)N(C)C(=O)[C@H]3[C@]3(C(=O)OC)CCCCN23)cc1OC	1.6	-0.1	-0.8	+	26.4
COC(=O)c1ccc(C2c3c(n[nH]c3C)C(=O)N2c2ccc(C)cc2)cc1 (stereo not given)	-0.5	5.8	34.8*	i	5.0
CN1CCCCC(NC(=O)c2ccc(F)c(F)c2)C1=O (stereo not given)	·	2.9	·	·	·
COc1cccc(NC(=O)Nc2ccc3nc(C)c(C)nc3c2)c1	0.4	15.2	28.0*	i	0.1
Cc1ccc(-c2nc(Nc3ccc(O)cc3)c3ccccc3n2)cc1	2.3	29.5	33.9*	·	19.0
SMILES	MPTP block	rCAG binder	NR3A LBD binder	Myeloid diff 2	FAS-TE inh
CC(C)N1CCc2c(sc(NC(=O)c3ccco3)c2C(N)=O)C1	-0.7	1.2	0.6	+	-4.5
COC(=O)C1=CC(=O)C=C(OC)[C@@]12Oc1cc(C)cc(OC)c1C2=O	·	-2.3	·	·	·
Cc1cc(C)c(S(=O)(=O)c2ccc(Cl)cc2)c(Cl)n1	-0.9	-3.8	-0.6	i	10.4
CC(=O)N1CCc2cc(S(=O)(=O)NCCC(=O)NCc3ccccc3)ccc21	·	7.1	·	·	·
Cc1ccc(Cn2c(=O)c3cccnc3n(CC(=O)Nc3cccc(C(F)(F)F)c3)c2=O)cc1	13.4	4.5	22.8*	i	28.2
CCOc1ccc2[nH]c3c(NCCN(C)C)ncnc3c2c1	-0.5	8.7	·	i	-3.7
Cc1ccc(Cl)cc1NC(=O)CSc1sc2c(O)cc(=O)[nH]c2c1C#N	-1.0	35.2*	-6.0	i	1.3
COc1ccc(-c2n[nH]c(C)c2-c2ccc(Cl)cc2)c(O)c1	4.8	5.0	10.4*	i	13.1
O=c1cc(-c2ccc(O)cc2)oc2ccc3ccccc3c12	7.5	17.5	24.5*	·	3.1
CCN(CC)CCCN=Cc1c(O)n(-c2c(C)cccc2C)c(=O)c2ccccc12	1.1	-1.1	0.3	i	-2.5
Cc1ccc(SCC(=O)Nc2cccc(-c3nnc(-c4ccco4)o3)c2)cc1	0.6	10.2	1.4	i	20.5
O=C(c1ccc(Cl)cc1)N1CCc2ccccc21	1.1	1.6	-2.8	i	-0.6
CCc1ccc(NC(=O)CCc2c(C)nn(-c3ccc(N4CCCCC4)nn3)c2C)cc1	-1.0	-0.9	-2.7	i	17.1
COC(=O)c1c(O)cc(C(C)(C)C)n(-c2ccccc2)c1=O	0.8	2.2	18.0*	i	-11.4
COc1cccc(CNC(=O)[C@H]2CCCN2C(=O)[C@H]2CCCN2C(=O)N2CCCCC2)c1	·	1.9	·	·	·
Cc1ccc(S(=O)(=O)N(C)[C@H]2C[C@H]3c4[nH]c5c(-c6ccccc6)cccc5c4CCN3C(=O)[C@H]2[C@H](C)O)cc1	·	10.7	·	·	·
NNC(=O)c1ccc(Cn2cc(Br)c(N)n2)cc1	4.5	-0.9	0.6	+	-3.9
COC(=O)[C@]12C[C@H](CC(=O)N3CCCC3)C(=O)N(Cc3ccco3)C1=C[C@H](C(C)(C)C)O[C@@H]2C	·	-2.1	·	·	·
O=C1c2ccccc2C(c2nnnn2Cc2ccccc2)N1Cc1ccc2c(c1)OCO2 (stereo not given)	1.1	0.5	·	i	1.2
CCOc1ccc(NC(=S)N(CCOC)C2CCN(C(C)C)CC2)cc1	3.2	-5.1	10.0*	i	-6.3
OC(COc1ccc2ccccc2c1Br)Cn1cnc(-c2ccccc2)c1 (stereo not given)	1.4	0.9	13.6*	i	19.3
CCCC(=O)OC[C@H]1CN([C@H](C)c2ccccc2)S(=O)(=O)c2c(F)cccc2O1	·	0.6	·	·	·
Cn1nc(C(=O)Nc2cccc(S(N)(=O)=O)c2)c2ccccc2c1=O	1.2	0.8	-1.1	i	-4.8
Cc1cc(C)n2nc(-c3sccc3-n3cccc3)cc2n1	-2.7	-2.1	11.4*	i	15.0
CC1=NN(c2ccc(C(=O)O)cc2)C(=O)/C1=C/c1ccc(-c2ccccc2F)o1	3.7	·	·	i	-2.2
COc1cc(NC(=O)CNC(=O)Cn2c(C)cc3ccccc3c2=O)cc(OC)c1OC	-1.6	-1.3	1.0	i	-0.9
CC(COc1ccc(OC(F)(F)F)cc1)CN1CCC(C(O)(c2ccccc2)c2ccccc2)CC1 (stereo not given)	·	2.6	·	·	·
CN(C)c1ccc(/C=C/C(=O)c2ccc(O)cc2)cc1	0.6	4.1	11.8*	i	-11.5
O=S(=O)(Cc1ccccc1)N1CCCC(c2nc(-c3ccc(F)cc3)no2)C1 (stereo not given)	-0.9	-5.0	1.0	i	25.6
